Measured values reported in PubChem BioAssay AID1851 (National Center for Advancing Translational Sciences (NCATS), 2009).
In all, about 16,000 compounds went through this assay and about 5,700 (36%) were called active. Another 24% or so got no clear call; they are omitted. Calls come from the whole dose curve; as a rule, active = well fitted curve in the direction sought with a large enough effect; inconclusive = small, poorly fitted or top-dose-only effect, or effect the other way; inactive = no such curve, though single readings can be large or run the other way. The list shows a part of the results.

target: Cytochrome P450 1A2 (Homo sapiens) (UniProt P05177); assay: Cytochrome panel assay with activity outcomes; settings: recombinant CYP, pro-luciferin dealkylation, luminescence, p450-cyp1a2; series mostly up to 57.1 µM
% is set by controls: 0 for no effect and ±100 for the full control effect.

Sequence of Cytochrome P450 1A2 (Homo sapiens) (P05177 whole entry, looked up): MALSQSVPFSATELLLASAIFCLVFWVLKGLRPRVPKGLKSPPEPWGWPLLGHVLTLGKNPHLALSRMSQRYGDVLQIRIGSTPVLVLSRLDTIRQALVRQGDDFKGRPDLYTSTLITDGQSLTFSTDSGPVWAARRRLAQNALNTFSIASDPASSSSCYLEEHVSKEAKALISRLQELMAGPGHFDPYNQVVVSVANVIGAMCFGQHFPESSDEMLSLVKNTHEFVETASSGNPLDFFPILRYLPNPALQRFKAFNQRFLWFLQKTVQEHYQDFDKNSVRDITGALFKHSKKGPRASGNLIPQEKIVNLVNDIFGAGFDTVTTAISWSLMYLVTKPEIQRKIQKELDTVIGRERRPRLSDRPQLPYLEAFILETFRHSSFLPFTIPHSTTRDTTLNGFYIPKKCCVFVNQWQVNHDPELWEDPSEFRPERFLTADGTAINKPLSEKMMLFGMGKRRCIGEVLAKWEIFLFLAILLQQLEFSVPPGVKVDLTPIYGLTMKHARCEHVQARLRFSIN

Row | Structure (SMILES) | activity, negative = inhibition | AC50
1 | S=C(S)N1CCCC1 | – | 31600 nM (active)
2 | COc1ccc2c3c([nH]c2c1)C(C)=NCC3 | – | 794 nM (active)
3 | NC(=O)CN1C[C@@H](O)CC1=O | – | inactive
4 | COc1cc(CNC(=O)CCCC/C=C\C(C)C)ccc1O | – | 1580 nM (active)
5 | NCC1(CC(=O)O)CCCCC1 | – | inactive
6 | C[C@H]1C(=O)O[C@@H]2CCN3CC=C(COC(=O)[C@@](C)(O)[C@@]1(C)O)[C@H]23 | – | inactive
7 | c1ccc(CCN2CCOCC2)nc1 | -3% [at 2.29 µM] (inactive) | –
8 | Cc1c2cc[n+](CCN3CCCCC3)cc2c(C)c2c1[nH]c1ccc(O)cc12 | – | 2510 nM (active)
9 | O=[N+]([O-])c1cc([As](=O)(O)O)ccc1O | -2.41% [at 25.6 µM] (inactive) | –
10 | C[N+](C)(C)CC#CCN1CCCC1=O | – | inactive
11 | OC(Cn1c2ccccc2c2ccccc21)C[n+]1ccccc1 (stereo not given) | – | 3160 nM (active)
12 | C[n+]1c(/C=C\c2ccc(O)c3ncccc23)[se]c2ccccc21 | -22.7% [at 2.29 µM] (inactive) | –
13 | COc1ccc2[nH]cc(C3=CCNCC3)c2c1 | – | 251 nM (active)
14 | NC[C@H](O)c1cc(O)c(O)cc1F | – | inactive
15 | Cc1ccc(N(C)C(=O)Oc2cccc3ccc(C)nc23)cc1 | – | 12600 nM (active)
16 | CCc1ccccc1NC(=O)NC1CC2CCC(C1)N2Cc1cccs1 (stereo not given) | – | inactive
17 | CN1CC[C@@]2(CCCN(C(=O)c3csnn3)C2)C1 | – | inactive
18 | CC(=O)[C@@H]1CC[C@@H]2[C@@H]3CC=C4C[C@H](OS(=O)(=O)O)CC[C@@]4(C)[C@H]3CC[C@]21C | – | inactive
19 | c1ccc([C@H]2CNCc3ccccc32)cc1 | – | inactive
20 | C=C[C@H]1CN2CC[C@@H]1C[C@H]2[C@@H](O)c1ccnc2ccccc12 | – | inactive
21 | N[C@@H](Cc1cc(Br)c(O)c(Br)c1)C(=O)O | -2.84% [at 11.4 µM] (inactive) | –
22 | c1ccc2c(c1)OC[C@@H](C1=NCCN1)O2 | – | inactive
23 | COC(=O)N1CCC2(CCN(CC(C)C)CC2)CC1 | – | inactive

Row | Structure (SMILES) | activity, negative = inhibition | AC50
24 | COc1cc(-c2ccc(=O)[nH]n2)ccc1OC(F)F | – | 2510 nM (active)
25 | C[C@@H](Cc1ccc(OCC(=O)O)cc1)NC[C@H](O)c1cccc(Cl)c1 | – | inactive
26 | CCC12C=CCN3CCC4(c5cc(Br)c(OC)cc5N(C)C4C(O)(C(=O)OC)C1OC(C)=O)C32 (stereo not given) | – | inactive
27 | CCN(CC)C(=O)N[C@@H]1C[C@H]2c3cccc4[nH]cc(c34)C[C@@H]2N(C)C1 | – | inactive
28 | CCCN1CCC[C@@H]2Cc3[nH]ncc3C[C@H]21 | – | inactive
29 | O=C(O)/C=C(\CC(=O)O)C(=O)O | -6.78% [at 11.4 µM] (inactive) | –
30 | COc1ccn(C)c(=O)c1C#N | – | inactive
31 | NC(=O)c1ncn([C@H]2O[C@@H](CO)[C@@H](O)[C@@H]2O)n1 | – | inactive
32 | O=C(O)CS(=O)(=O)C(c1ccccc1)c1ccccc1 | -15.7% [at 2.29 µM] (inactive) | –
33 | O=c1c(O)c(-c2cc(O)c(O)c(O)c2)oc2cc(O)cc(O)c12 | – | 2000 nM (active)
34 | C=CCn1c(O)c(C(CC)=NC2CC2)c(=O)[nH]c1=O | – | 708 nM (active)
35 | CNC[C@H](O)c1ccc(OC(=O)C(C)(C)C)c(OC(=O)C(C)(C)C)c1 | – | inactive
36 | C=CCn1c(O)c(C(C)=NCCCN2CCOCC2)c(=O)[nH]c1=O | – | inactive
37 | C=C1[C@@H]2CC[C@H]3[C@@]4(C)C[C@@H](O[C@@H]5O[C@H](CO)[C@H](OS(=O)(=O)O)[C@@H](OS(=O)(=O)O)[C@@H]5OC(=O)CC(C)C)C[C@@H](C(=O)O)[C@H]4CC[C@@]3(C2)[C@H]1O | – | inactive
38 | O=C(CCCN1CCC(n2c(=O)[nH]c3ccccc32)CC1)c1ccc(F)cc1 | – | inactive
39 | NCCc1ccc(S(=O)(=O)O)cc1[N+](=O)[O-] | -6.66% [at 11.4 µM] (inactive) | –
40 | CN(C)[C@@H]1C(=O)C(C(N)=O)=C(O)[C@]2(O)C(=O)C3=C(O)c4c(O)cccc4[C@@](C)(O)[C@H]3[C@H](O)[C@@H]12 | -18.3% [at 25.6 µM] (inactive) | –
41 | COCCCNC(=S)NC1CC2CCCC(C1)N2Cc1cccs1 (stereo not given) | – | inactive
42 | NC1=Nc2ccccc2Oc2ccccc21 | – | 12600 nM (active)
43 | c1cc2cc(c1)C[n+]1ccc(c3ccccc31)NCc1ccc(cc1)CNc1cc[n+](c3ccccc13)C2 | – | inactive
44 | N[C@H](Cc1ccc2oc3cc(=O)c4ccccc4c-3nc2c1)C(=O)O | – | 1260 nM (active)
45 | C[C@H]1CC[C@@]2(NC1)O[C@@H]1C[C@@H]3[C@@H]4CC=C5C[C@@H](O)CC[C@]5(C)[C@@H]4CC[C@]3(C)[C@H]1[C@@H]2C | -1.04% [at 11.4 µM] (inactive) | –
46 | O=C(Oc1ccccc1)N1CCC2(CCN(Cc3ccccc3)CC2)CC1 | – | inactive

Row | Structure (SMILES) | activity, negative = inhibition | AC50
47 | CCOP(=O)(OCC)C(NC(=O)C(Cl)Cl)C(Cl)(Cl)Cl (stereo not given) | – | inactive
48 | C=C1C(O)(c2ccccc2)C2CC[N+]1(C)CC2 (stereo not given) | – | inactive
49 | O=C1c2cc([N+](=O)[O-])ccc2-c2ccc3c4ccc5c6c(ccc(c7ccc1c2c73)c64)C(=O)c1cc([N+](=O)[O-])ccc1-5 | – | 794 nM (active)
50 | N=C1c2ccccc2CN1NC(=O)c1ccc(F)cc1 | – | inactive
51 | CC1(C)N=C(N)N=C(N)N1c1cccc(C(=O)Nc2ccc(S(=O)(=O)F)cc2)c1 | -15.8% [at 11.4 µM] (inactive) | –
52 | COC(=O)Nc1nc2ccc(C(=O)c3cccs3)cc2[nH]1 | – | 1580 nM (active)
53 | c1cncc(CNc2cc(-c3ccc4c(c3)OCO4)ncn2)c1 | – | 251 nM (active)
54 | O=C1C=CC(=O)c2c1ccc1c2ccc2ccccc21 | – | 794 nM (active)
55 | OC(c1ccccc1)(c1ccccc1)C1CCCN1 (stereo not given) | – | 15800 nM (active)
56 | O=C(Nc1cccc2ccccc12)c1nn(C23CC4CC(CC(C4)C2)C3)cc1Br | – | inactive
57 | N=C1c2ccccc2CN1NC(=O)c1ccc(Cl)cc1 | – | inactive
58 | C/C=C1\C[N@@+]2(C)CC[C@@]34C(=C(C=O)[C@H]1C[C@H]32)Nc1ccccc14 | – | inactive
59 | C[C@H](Br)C(=O)c1ccc2cc(Br)c3ccccc3c2c1 | – | 158 nM (active)
60 | CC(C)CCC1(CCN)C(=O)NC(=O)NC1=O | -13.1% [at 11.4 µM] (inactive) | –
61 | C[N+]1(C)CCO[C@](O)(c2ccc(-c3ccc([C@]4(O)C[N+](C)(C)CCO4)cc3)cc2)C1 | – | inactive
62 | C[C@@H]1O[C@H](O[C@@H]2C=C3CC[C@H]4[C@@H](CC[C@]5(C)[C@@H](c6ccc(=O)oc6)CC[C@]45O)[C@@]3(C)CC2)[C@@H](O)[C@H](O)[C@@H]1O | -2.13% [at 25.6 µM] (inactive) | –
63 | COC(=O)[C@H]1C(=O)c2ccccc2O[C@@](C(=O)OC)(c2ccccc2)[C@@H]1c1ccccc1 | 6.39% [at 11.4 µM] (inactive) | –
64 | CC(C)[C@@]1(NC(=O)[C@@H]2C[C@H]3c4cccc5[nH]cc(c45)C[C@@H]3N(C)C2)O[C@]2(O)[C@H]3CCCN3C(=O)[C@H](Cc3ccccc3)N2C1=O | – | inactive
65 | C=CCN1CCC2(C)c3cc(O)ccc3C[C@H]1[C@H]2C | – | inactive
66 | O=C(O)c1cc(N=Nc2ccc([As](=O)(O)O)cc2)ccc1O | -9.91% [at 11.4 µM] (inactive) | –
67 | O=C(O)CSCC(=O)O | -2.34% [at 11.4 µM] (inactive) | –
68 | C(=NC12CN3CN(CN(C3)C1)C2)c1cccs1 | – | inactive
69 | C=C(C)c1ccccc1 (tested in a mixture with another compound) | -19.6% [at 2.29 µM] (inactive) | –

Row | Structure (SMILES) | activity, negative = inhibition | AC50
70 | CC(=O)Nc1ccccc1C(=O)OCC(=O)c1ccc2ccccc2c1 | – | 3160 nM (active)
71 | C[C@@]12CC[C@@H]3[C@H](CCC4=CC(=O)CC[C@]43C)[C@@H]1CC[C@@H]2C(=O)Cn1cnc2c(=S)nc[nH]c21 | -15.8% [at 11.4 µM] (inactive) | –
72 | Cc1cc(C(C)(C)C)cc(C)c1CC1=NCCN1 | -8.4% [at 25.6 µM] (inactive) | –
73 | CN1C(=O)C(=Cc2ccc(N3CCCCCC3)o2)C(=O)N(C)C1=S | – | 1580 nM (active)
74 | CCCCc1ccc(C(=O)O)nc1 | – | inactive
75 | Cn1c(=O)c2[nH]cnc2n(C)c1=O | -27% [at 25.6 µM] (inactive) | –
76 | Nc1nc(OCc2ccccc2)c2[nH]cnc2n1 | – | 1000 nM (active)
77 | CC1=C(O)C(=O)[C@H]2O[C@@H]2C1=O | – | inactive
78 | CS(=N)(=O)CC[C@@H](N)C(=O)O (stereo not given in full) | – | inactive
79 | COCCCN1Cc2ccccc2C1=N | – | inactive
80 | CNC[C@H](O)c1ccc(O)c(OC)c1 | – | inactive
81 | Cn1cc(C(=O)C(=O)N[C@H]2CN3CCC2CC3)c2ccccc21 | – | 15800 nM (active)
82 | C=C1[C@@H](O)C2C=CC[C@H](C)C(=O)[C@@](C)(O)C=C[C@@H](OC(C)=O)[C@@]23C(=O)N[C@H](Cc2ccccc2)[C@@H]3[C@@H]1C (stereo not given in full) | – | inactive
83 | COCCNC(=S)NC1CC2CCCC(C1)N2Cc1cccs1 (stereo not given) | – | inactive
84 | c1ccc(CN2CC[C@@]3(CCCNC3)C2)cc1 | – | inactive
85 | CCCN1CCC[C@@H]2Cc3nc(N)ncc3C[C@H]21 | – | inactive
86 | CC(=O)[C@]1(O)CC[C@@H]2[C@H]3C[C@@H](C)C4=CC(=O)CC[C@@]4(C)[C@H]3[C@@H](O)C[C@]21C | -1.99% [at 2.29 µM] (inactive) | –
87 | Nc1ccc(CCN2CCN(c3cccc(C(F)(F)F)c3)CC2)cc1 | – | 10000 nM (active)
88 | CN1Cc2c(ccc3c2OCO3)[C@@H]2[C@@H](O)Cc3cc4c(cc3[C@@H]21)OCO4 | – | 2510 nM (active)
89 | Cc1o[nH]c(=O)c1C[C@H](N)C(=O)O | – | inactive
90 | COc1cc2ccccc2c2cc([N+](=O)[O-])oc12 | – | 126 nM (active)
